The structures appear in SMILES notation. Activity calls are given as the source filed them. Where a call stands in place of a potency, no number is given. The call rests on the fitted dose curve; in most records, active means well fitted activation curve with a large enough effect; inconclusive means small, poorly fitted or top-dose-only effect; inactive means flat fitted curve, though single readings scatter.
Potency means the concentration at half of the fitted maximal effect.

The nature of this experiment: Cellular Toxicity (caspase-3) SK-N-SH (AID 661). As to conditions: SK-N-SH caspase-3 activation, qHTS; series mostly up to 91.7 µM. From the text:
NIH Chemical Genomics Center [NCGC]
NIH Molecular Libraries Screening Centers Network [MLSCN]
National Institutes of Environmental Health Sciences [NIEHS]
National Toxicology Program [NTP]
We have developed a 1536-well cell-based assay for quantitative high throughput screening (qHTS) against a number of cell lines to determine in vitro caspase 3/7 activity of small molecules. This particular assay uses the SK-N-SH cell line which is derived from human neuroblastoma.
NCGC Assay Protocol Summary:
The Caspase-Glo 3/7 assay (Promega) is a homogeneous method to measure caspase-3 and caspase-7 activities in cultured cells. The quantitation of caspase 3/7 activity is based on the cleavage of a peptide-aminoluciferin substrate. After caspase cleaves the substrate the free aminoluciferin is liberated and serves as the substrate of luciferase, which generates the light. The luminescent signal is proportional to amount of caspase 3/7 activity present.
Using the Caspase-Glo 3/7 assay, the amount of caspase 3/7 activity was measured in the SK-N-SH cell line with complete culture medium following compound treatment for 16 hours. The assay was performed in opaque white 1536-well plates. In the screen, tamoxifen and staurosporine were used as positive controls. Library compounds were measured for their ability to cause the activation of caspase 3/7 in the cell line, as reflected by an increase in luminescence signal, in a concentration-dependent manner. Data were normalized to the controls for basal activity (DMSO only) and 100% stimulation (10 uM staurosporine). AC50 values were determined from concentration-response data modeled with the standard Hill equation.
qHTS protocol for caspase 3/7 assay in SK-N-SH cells
[Step] [Parameter] [Value] [Description]
1. Reagent; 5 uL; 1500 SK-N-SH cells/well
2. Time; 5 hr; 37 °C incubation
4. Controls; 23 nL; Tamoxifen 0.23 uM to 100 uM & staurosporine 1.4 pM to 100 uM
5. Time; 16 hr; 37 °C incubation
6. Reagent; 5 uL; Caspase-Glo 3/7 reagent
7. Time; 1 hr; Room Temperature
8. Detection; Luminescence; Viewlux plate reader
Keywords: caspase 3/7, apoptosis, SK-N-SH cell line, luminescence, NTPHTS, NTPHTS_NCGC, NIEHS, EPA, DSSTox, MLSMR, MLSCN, NIH Roadmap, qHTS, NCGC
Regarding `O=c1cc(-c2ccc(O)cc2)oc2cc(O)cc(O)c12`, the Potency entry is “inactive”.

Consider `CCCNC(=O)NS(=O)(=O)c1ccc(Cl)cc1`, for which the Potency entry is “inactive”.

In the case of `CC(=O)c1ccc(S(=O)(=O)NC(=O)NC2CCCCC2)cc1`, the Potency entry is “inactive”.

In the case of `CCn1cc(C(=O)O)c(=O)c2ccc(C)nc21`, the Potency result is “inactive”.

As for `CCCCC1C(=O)N(c2ccccc2)N(c2ccccc2)C1=O`, the Potency entry was “inactive”.

Turning to `O=C(O)Cc1cccc2ccccc12`, the Potency result was “inactive”.

For `O=C(O)c1cc(O)c2c(c1)C(=O)c1cccc(O)c1C2=O`, the Potency entry is “inactive”.

Take `O=c1[nH]cnc2c1ncn2[C@H]1CC[C@@H](CO)O1`: the Potency entry was “inactive”.

For the compound `O=c1c(O)c(-c2ccc(O)cc2)oc2cc(O)cc(O)c12`, the Potency entry was “inactive”.

Regarding `CC(=O)O[C@]1(C(C)=O)CC[C@H]2[C@@H]3C=C(Cl)C4=CC(=O)[C@@H]5C[C@@H]5[C@]4(C)[C@H]3CC[C@@]21C`, the Potency result is “inactive”.

As for `O=C1NC(=O)C(c2ccccc2)(c2ccccc2)N1`, the Potency result was “inactive”.

On to `CN(C)CCC(c1ccccc1)c1ccccn1` (centres undefined), for which the Potency entry is “inactive”.

As to `CC1=C(/C=C/C(C)=C/C=C/C(C)=C/C(=O)Nc2ccc(O)cc2)C(C)(C)CCC1`, the Potency is 31.6 µM (active).

Consider `O=c1c(-c2ccc(O)cc2)coc2cc(O)ccc12`, for which the Potency result was “inactive”.

(Values after PubChem BioAssay (NCATS).)
